Experimental findings from PubChem BioAssay AID2221 (Broad Institute, 2009) are described below.

As usually defined, the inhibition is the change of the read-out against control, counted positive when it falls.

Out of some 290,000 compounds screened, about 2,200 (0.76%) were called active. This is one part of a sample in which actives are shown more often than they occur. Unmarked numbers belong to inactive results. Cut-off read from the data, not from the text of the source: active = inhibition above about 30%; inconclusive = no clear call, values can overlap the other calls; inactive = below that.

Chain of Protein RecA (Mycobacterium tuberculosis (strain ATCC 25618 / H37Rv)) (P9WHJ3 whole entry, looked up): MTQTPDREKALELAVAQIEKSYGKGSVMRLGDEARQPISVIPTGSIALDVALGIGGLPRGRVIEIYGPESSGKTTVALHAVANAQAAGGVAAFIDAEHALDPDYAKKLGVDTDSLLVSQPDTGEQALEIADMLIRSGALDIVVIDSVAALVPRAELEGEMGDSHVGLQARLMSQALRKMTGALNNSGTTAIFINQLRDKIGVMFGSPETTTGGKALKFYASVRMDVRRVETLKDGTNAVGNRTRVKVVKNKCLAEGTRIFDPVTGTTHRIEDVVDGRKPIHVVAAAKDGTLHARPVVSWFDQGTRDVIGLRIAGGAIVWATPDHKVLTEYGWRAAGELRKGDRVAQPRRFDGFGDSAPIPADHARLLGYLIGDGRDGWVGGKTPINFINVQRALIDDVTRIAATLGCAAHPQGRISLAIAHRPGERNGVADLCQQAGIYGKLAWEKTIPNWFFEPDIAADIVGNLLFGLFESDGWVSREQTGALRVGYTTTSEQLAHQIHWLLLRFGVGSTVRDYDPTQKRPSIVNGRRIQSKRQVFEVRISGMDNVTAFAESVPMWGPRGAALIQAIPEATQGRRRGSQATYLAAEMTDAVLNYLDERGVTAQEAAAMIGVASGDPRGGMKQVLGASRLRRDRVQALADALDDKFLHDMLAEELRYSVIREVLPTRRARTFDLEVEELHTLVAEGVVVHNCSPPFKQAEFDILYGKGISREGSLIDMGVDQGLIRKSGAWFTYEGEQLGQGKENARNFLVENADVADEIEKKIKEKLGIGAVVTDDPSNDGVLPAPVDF

This assay has as its target Protein RecA (Mycobacterium tuberculosis (strain ATCC 25618 / H37Rv)) (UniProt P9WHJ3). Put plainly: Mtb RecA intein splicing inhibitors, primary screen, biochemical, fluorescence, HTS (AID 2221).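 Note: 0% = vehicle wells and 100% = reference inhibitor control wells.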 The following applies: cell-free RecA intein splicing, active compounds read high, concentration not given here.
On to `CC1(C)CC(=O)C(N=Nc2ccc(S(=O)(=O)N3CCCCCC3)cc2)=C(O)C1`, for which the inhibition is -0.925%.

As to `O=C(O)/C=C/C(=O)Nc1ccc(F)cc1F`, the inhibition was 0.519%.

Consider `CCOC(=O)N1CCC(NC(=O)COc2cc(=O)n(C)c3ccccc23)CC1`, for which the inhibition was -3.15%.

`Cc1cc(C)n2nc(SCC(N)=O)nc2n1`: the inhibition was -1.48%.

As to `N#Cc1c(N)n(CCOC(=O)c2ccc(Cl)cc2)c2nc3ccccc3nc12`, the inhibition was 51.9% (active).

As to `S=C(NCC1COc2ccccc2O1)Nc1ccc(Br)cc1` (centres undefined), the inhibition was 2.68%.

For `Cc1cc(C)n2nc(CNS(=O)(=O)c3c(F)c(F)c(F)c(F)c3F)nc2n1`, the inhibition was 33% (active).

Turning to `Cc1cc(C)nc(SCc2nnc(SCC(=O)OC3CCCCC3)o2)n1`, the inhibition is 0.246%.

With `Cc1ccc(CC2C(=O)N(c3ccc(F)cc3)C(=O)C2C)cc1` (centres undefined), the inhibition was -0.367%.

`Cc1ccccc1C(CC(=O)c1cccs1)C(C#N)C#N` (centres undefined): the inhibition was 63.2% (active).

As to `Cc1nc2ccccc2nc1N/N=C/c1ccc(O)cc1O`, the inhibition was 32% (active).

Turning to `COc1ccc(-c2csc(Nc3ccc(O)cc3)n2)cc1`, the inhibition is 33.3% (active).

With `O=S(=O)(O)Oc1c[nH]c2ccccc12`, the inhibition is 75% (active).

Turning to `O=C(NCCc1ccccc1)Oc1ccc(Cl)cc1`, the inhibition is 6.61%.

As to `CCC(C)[C@H](NC(=O)N1CCn2c1nc1ccccc12)C(=O)NCc1ccc(OC)cc1` (some centres undefined), the inhibition was 2.07%.

`CCc1cc(CNC(=O)CC2C(=O)NCCN2Cc2ccccc2C(F)(F)F)on1` (centres undefined): the inhibition was -0.415%.

On to `COc1ccc(NC2=CC(=S)NC(C)(C)C2)cc1`, for which the inhibition was 1.09%.

For the compound `COc1ccc(NC(=O)c2cc(-c3ccc(C)cc3)on2)cc1`, the inhibition is -0.468%.

As to `CCOC(=O)C1=C(C)OC(N)=C(C#N)C1c1cncc(-c2ccc(F)cc2)c1` (centres undefined), the inhibition is 2.26%.

With `Cc1ccc(OCCCn2c(=O)oc3ccccc32)cc1`, the inhibition was 2.53%.

Turning to `CCOC(=O)c1c(C)nc(-c2ccccc2)nc1NC(=O)C(C)C`, the inhibition is -0.631%.

`O=C(c1[nH]ncc1-c1ccc(Cl)cc1)C1CO1` (centres undefined): the inhibition was 33% (active).

Take `COc1cc(C2C(C#N)=C(N)Oc3n[nH]c(-c4ccccn4)c32)cc(OC)c1OC` (centres undefined): the inhibition is 17.2%.

`Cc1ccc(S(=O)(=O)CC(=O)Nc2nnc(C)s2)cc1`: the inhibition is -0.704%.

On to `CCCn1nc(C(=O)NNC(=O)CSCC(=O)Nc2cc(C)on2)c2ccccc2c1=O`, for which the inhibition is 1.67%.

Consider `CC(C)(C)OC(=O)NC(Cc1ccccc1)C(=O)NC(CSC1CCCCO1)C(=O)NN` (centres undefined), for which the inhibition was -1.13%.

As for `O=C(N/N=C/c1c(Cl)[nH]c2ccccc12)c1sc2ccccc2c1Cl`, the inhibition was 3.69%.

In the case of `CCOC(=O)c1c(C)[nH]c(C)c1S(=O)(=O)N(C)CC(=O)Nc1ccccc1C`, the inhibition was -2.47%.

For the compound `Cc1ccc(C(=O)COC(=O)CCN2C(=O)C3C4CC(C(Br)C4Br)C3C2=O)cc1` (centres undefined), the inhibition is 1.16%.

`CCOc1ccc(NC(=O)C2CCN(C(=O)N3CCOc4ccccc43)CC2)cc1`: the inhibition is 2.39%.

For `C=CCOc1c(Br)cc(/C=N\n2nnnc2N)cc1OC`, the inhibition was 1.44%.

Regarding `Cc1nn(C)c(C)c1NS(=O)(=O)c1ccc(OC(F)(F)F)cc1`, the inhibition was 0.692%.

For `C=CCN1C(=NC(=O)COc2ccccc2)SC2CS(=O)(=O)CC21` (centres undefined), the inhibition was -0.786%.

In the case of `COc1ccc(NC(=O)CCCNC(=O)Cn2cnc3sc4c(c3c2=O)CCCC4)cc1OC`, the inhibition was 1.78%.

As for `COc1ccc(-c2nnc(SCC(=O)c3ccc4c(c3)OCCO4)o2)cc1`, the inhibition is 0.107%.

Consider `CCN(CC)c1ccc([N+](=O)[O-])c2cccnc12`, for which the inhibition was 14.5%.

With `O=c1oc2ccccc2cc1-c1csc(Nc2ccc(O)cc2)n1`, the inhibition was -3.92%.

As to `CCc1ccc(C2C(C#N)=C(N)Oc3n[nH]c(CC(=O)OC)c32)cc1` (centres undefined), the inhibition is 63.8% (active).

For the compound `CC(=O)C1C(c2cccc(Oc3ccccc3)c2)NC(=O)NC1(O)C(F)(F)F` (centres undefined), the inhibition was -2.89%.

Consider `Cc1ccc(NC(=O)c2cnc(SCC(=O)NCC3CCCO3)n(C)c2=O)cc1` (centres undefined), for which the inhibition was 35.1% (active).

For the compound `COc1ccc(COC(=O)NC(C(=O)O)c2ccccc2)cc1` (centres undefined), the inhibition is -3.65%.

In the case of `Cn1c2c(c(=O)n(C)c1=O)C(c1cccc(F)c1)C(C#N)=C(N)O2` (centres undefined), the inhibition was -1.55%.

On to `O=C(c1cccnc1)N1CCN(S(=O)(=O)c2cccs2)CC1`, for which the inhibition was -1.81%.

`COc1ccc(-c2[nH]nc3c2C(c2ccncc2)C(C#N)=C(N)O3)cc1` (centres undefined): the inhibition is 69.7% (active).

For the compound `CC1(N2CCOCC2)CC2(O)C(=[N+]1[O-])CCc1nonc12` (centres undefined), the inhibition is 59.8% (active).

Consider `O=C(CCN1C(=O)[C@@H]2Cc3ccccc3CN2C1=O)NCCc1ccccc1`, for which the inhibition is -9.37%.

With `Cc1ccc(SCCSc2ncccn2)cc1`, the inhibition is -1.76%.

`COc1ccc(CNC(=O)CN(c2ccc(OC)c(Cl)c2)S(=O)(=O)c2ccc(C)cc2)cc1`: the inhibition is -0.316%.

As to `Cc1onc(-c2c(Cl)cccc2Cl)c1C(=O)NNC(=O)c1c(-c2c(Cl)cccc2Cl)noc1C`, the inhibition was 0.133%.

Take `Cc1ccc(-c2noc(C3CCCN(C(=O)c4cccc(Cl)c4)C3)n2)o1` (centres undefined): the inhibition was 1.61%.

With `CC1=NNC(=O)C1Cc1c(Cl)cccc1Cl` (centres undefined), the inhibition is 90.8% (active).

With `COc1cccc(/C=N/Nc2cc(C)nc(-c3ccccc3O)n2)c1O`, the inhibition was 38.8% (active).

Turning to `CCn1nnnc1SCC(=O)Nc1ccc(N(C)C)cc1`, the inhibition was -2.84%.

On to `COC(=O)c1ccc(-n2cnc3ccccc32)nc1`, for which the inhibition was -0.81%.

On to `Cc1cc2[nH]ncc2cc1NC(=S)NC(=O)c1ccccc1`, for which the inhibition is 38.6% (active).

In the case of `O=C1Nc2cc(C(=O)N3CCC(N4CCCCC4)CC3)ccc2S/C1=C\c1ccccc1`, the inhibition is 1.2%.

For the compound `Oc1ccc(/C=N/Nc2nc(-c3ccccc3F)nc3ccccc23)c(O)c1`, the inhibition was 10.7%.

Regarding `COc1ccc(CN(C)C(=O)CC(c2ccccc2)c2ccccc2)cc1`, the inhibition is 12%.

`O=C(O)c1cccc(N2C(=O)Nc3ccccc3N2O)c1`: the inhibition is -5.4%.

`Cn1c(=O)c2sccc2n(Cc2ccc(Br)cc2)c1=O`: the inhibition was 1.32%.

As for `O=C(Nc1ccccc1Cl)Nc1cccc2cccnc12`, the inhibition was 6.8%.

As to `COc1ccc(C2CC(c3cccs3)Nc3nnnn32)cc1` (centres undefined), the inhibition is 2.29%.

As to `CCOC(=O)C1Cn2c(nc3c(c2=O)C(C)(CC)Cc2ccccc2-3)S1` (centres undefined), the inhibition was -3.72%.

As to `COc1ccc(C(=O)NC2CC(C)(C)Cc3c2cnn3-c2ccccc2C)o1` (centres undefined), the inhibition was 3.96%.

For `O=S(=O)(Nc1ccc(O)c2ccccc12)c1ccc(OC(F)(F)F)cc1`, the inhibition was 95.2% (active).

Consider `Cc1ccc([N+](=O)[O-])c(OCCCNCC(C)O)c1` (centres undefined), for which the inhibition is -0.0235%.

For `O=C(Nc1ccc(F)cc1)C(=O)c1cn(CC(=O)N2CCOCC2)c2ccccc12`, the inhibition is -4.57%.

For the compound `O=C1C=CC(=O)N1c1ccc(N2CCCCC2)cc1`, the inhibition was 3.11%.

As for `Nc1[nH]c(=S)nc2nc(-c3ccccc3)c(-c3ccccc3)nc12`, the inhibition is -3.24%.

With `CC(=O)c1c(N2CCN(c3ccc(F)cc3)CC2)nc(=S)n(-c2ccccc2)c1C`, the inhibition was -0.168%.

Consider `CCC(c1nnnn1Cc1ccco1)N(Cc1cc2cc(OC)ccc2[nH]c1=O)C1CCCCC1` (centres undefined), for which the inhibition was 30.6% (active).

For `CN(c1ccc(OCC(=O)O)cc1)S(=O)(=O)c1ccc2ccccc2c1`, the inhibition was 1.36%.

For `O=C(Nc1ncccc1O)c1ccc(S(=O)(=O)N2CCCCCC2)cc1`, the inhibition was -0.935%.

As for `Cc1ccc(SCc2cc(=O)[nH]c(N3CCCCC3)n2)cc1`, the inhibition is 1.86%.

For `NC(=O)c1cc(S(=O)(=O)NCCCc2ccco2)cs1`, the inhibition was -6.35%.

For `O=C(CN1CCN(C(=S)NC2CCCC2)CC1)Nc1ccc(Oc2ccccc2)cc1`, the inhibition is 5.42%.

In the case of `O=C(CCCN1C(=O)/C(=C/c2cccs2)SC1=S)Nc1ccc(O)cc1`, the inhibition was 59% (active).

On to `O=C1c2oc3ccc(Br)cc3c(=O)c2C(c2cccc(F)c2)N1CCO` (centres undefined), for which the inhibition was 1.67%.

Regarding `Cc1cc(C)nc(Nc2cc([N+](=O)[O-])ccc2C)n1`, the inhibition is -2.26%.

Consider `O=C(Nc1ccccc1)c1nnsc1S(=O)(=O)c1ccc(Cl)cc1`, for which the inhibition is 70% (active).

For `N=C1/C(=C/c2cccn2-c2cccc([N+](=O)[O-])c2)C(=O)N=C2SC=CN12`, the inhibition is -0.963%.

As to `Cc1[nH][nH]c(=O)c1C(c1ccc(-c2ccc(Cl)cc2)o1)c1c(C)[nH][nH]c1=O`, the inhibition is -2.86%.

Take `CCc1ccccc1N(CC(=O)NCC1CCCO1)C(=O)CCC(=O)Nc1nccs1` (centres undefined): the inhibition was -1.77%.

On to `CCNC(=O)CSc1nc(-c2ccccc2)cs1`, for which the inhibition was 0.44%.

In the case of `CN(c1cccc(NC(=O)Nc2ccc(Cl)cc2)c1)S(C)(=O)=O`, the inhibition was 4.89%.

Take `CC(=O)Oc1ccc(N(C(C)=O)S(=O)(=O)c2ccc3ccccc3c2)cc1Br`: the inhibition was 36.3% (active).

For `CCN=c1sc(C(=O)Nc2ccccc2)c(C)n1CC`, the inhibition was -1.39%.

`Cc1c(-c2nn(C)c(=O)c3ccccc23)oc2ccc(F)cc2c1=O`: the inhibition was 88.2% (active).

Consider `Cc1ccc(S(=O)(=O)N(Cc2cccc([N+](=O)[O-])c2)C(=O)N2CCN(C)CC2)cc1`, for which the inhibition was 1.46%.

Turning to `CCCCCCCCCCOC(=O)Cn1c(COc2cccc(OC)c2)[n+](C)c2ccccc21`, the inhibition was 51.1% (active).

Consider `COC(=O)C1=C(C(=O)OC)C(c2cc([N+](=O)[O-])ccc2O)c2sc(=O)[nH]c2S1` (centres undefined), for which the inhibition was -7.2%.

In the case of `O=C(Nc1ccccc1)c1ccc(NC(=O)c2cccs2)cc1`, the inhibition is -3.07%.

Consider `Cc1ccc(NC(=O)OCc2cncs2)cc1`, for which the inhibition is -1.45%.

On to `CC1CC(C)(C)CC2(C1)NC(=O)N(CC(=O)Nc1nccs1)C2=O` (centres undefined), for which the inhibition was -1.2%.
